Binding signal data for 40 sequences are collected here from article PMC9838217, “Structure of SALL4 zinc finger domain reveals link between AT-rich DNA binding and Okihiro syndrome”.

Where a chain is given by its changes, count along the chain named.

One experiment deals with T1, SALL4 ZFC4 WT (HT-SELEX) (Mus musculus, UniProt Q8BX22 870-940).
T1 sequence: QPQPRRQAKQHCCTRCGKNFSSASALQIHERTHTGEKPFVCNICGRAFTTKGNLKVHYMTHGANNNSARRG
Kind of experiment: HT-SELEX; high values mean tight binding. The conditions noted are these: protein: recombinant; vector His6-GST; dsDNA, one strand shown. In short, it runs like this: (§1)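 Purified recombinant mouse SALL4 zinc finger cluster 4 (residues 870–940, 1 µg) was incubated with library DNA (1.5 µg first cycle, 200 ng later) in 100 µl of 10 mM Tris–HCl pH 7.5, 50 mM NaCl, poly(dI-dC) and DTT for 10 min at room temperature, with Ni2+ bead capture and reselection for up to 6 cycles in triplicate. MiSeq reads were scanned for 6-mers. Binding signal is each canonical k-mer's read fraction as fold change relative to the initial random library.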
Take ATTGAA: the binding signal was 2.11 ± 0.107 fold-change vs cycle 0.

Consider ACACTA, for which the binding signal stood at 1.26 ± 0.0187 fold-change vs cycle 0.

GAGAGA: the binding signal turned out to be 0.898 ± 0.0151 fold-change vs cycle 0.

Regarding GAAGCC, the binding signal was 0.311 ± 0.0191 fold-change vs cycle 0.

Consider CATCTC, for which the binding signal stood at 0.879 ± 0.041 fold-change vs cycle 0.

Consider ACTCCA, for which the binding signal amounted to 0.896 ± 0.0264 fold-change vs cycle 0.

With CAGATA, the binding signal came out at 1.33 ± 0.0697 fold-change vs cycle 0.

For CTGGAA, the binding signal is 0.772 ± 0.02 fold-change vs cycle 0.

On to CTTTCA, for which the binding signal was determined as 1.3 ± 0.0524 fold-change vs cycle 0.

ACCCCT: the binding signal was 0.522 ± 0.0409 fold-change vs cycle 0.

Consider ACAAAC, for which the binding signal is 1.07 ± 0.057 fold-change vs cycle 0.

Regarding ATTAAC, the binding signal was found to be 2.04 ± 0.0632 fold-change vs cycle 0.

As to ACGAAA, the binding signal was 1.04 ± 0.0604 fold-change vs cycle 0.

For the sequence TAAGAA, the binding signal amounted to 2.2 ± 0.0931 fold-change vs cycle 0.

Take TAGTCA: the binding signal came to 1.26 ± 0.0279 fold-change vs cycle 0.

In the case of GGTTAA, the binding signal is 1.23 ± 0.0345 fold-change vs cycle 0.

As for TGGCAA, the binding signal was 0.479 ± 0.0154 fold-change vs cycle 0.

For the sequence AAAACT, the binding signal was 1.7 ± 0.107 fold-change vs cycle 0.

In the case of AAACCT, the binding signal came to 1.23 ± 0.0691 fold-change vs cycle 0.

On to ACTGGA, for which the binding signal is 0.84 ± 0.022 fold-change vs cycle 0.

Take ATTGTA: the binding signal was 2.07 ± 0.0871 fold-change vs cycle 0.

AAGAAA: the binding signal came out at 2.03 ± 0.13 fold-change vs cycle 0.

Regarding ATAGCA, the binding signal was 1.2 ± 0.0655 fold-change vs cycle 0.

Turning to AGTTGC, the binding signal amounted to 0.578 ± 0.0388 fold-change vs cycle 0.

ATGCAA: the binding signal is 1.2 ± 0.113 fold-change vs cycle 0.

In the case of AAATGG, the binding signal came to 1.11 ± 0.029 fold-change vs cycle 0.

For the sequence AACGTT, the binding signal turned out to be 1.19 ± 0.0242 fold-change vs cycle 0.

AATACG: the binding signal came out at 1.06 ± 0.0521 fold-change vs cycle 0.

For AGGATG, the binding signal is 0.903 ± 0.0399 fold-change vs cycle 0.

For the sequence CACTAG, the binding signal is 0.821 ± 0.0388 fold-change vs cycle 0.

AGGATA: the binding signal was 1.55 ± 0.0339 fold-change vs cycle 0.

As to GCTTTA, the binding signal was found to be 0.998 ± 0.0694 fold-change vs cycle 0.

GGAAGA: the binding signal stood at 0.939 ± 0.0256 fold-change vs cycle 0.

As to TGCGAA, the binding signal was 0.447 ± 0.0325 fold-change vs cycle 0.

For CTCACA, the binding signal was determined as 0.786 ± 0.0522 fold-change vs cycle 0.

On to CAAATG, for which the binding signal amounted to 1.063 ± 0.0102 fold-change vs cycle 0.

GATCCC: the binding signal stood at 0.519 ± 0.025 fold-change vs cycle 0.

Turning to ACCAAT, the binding signal came to 1.25 ± 0.0373 fold-change vs cycle 0.

For ACTGAG, the binding signal turned out to be 0.855 ± 0.0344 fold-change vs cycle 0.

For the sequence GCATAA, the binding signal was determined as 1.13 ± 0.0858 fold-change vs cycle 0.

The target in the next experiment is T2, SALL4 ZFC4 R900W (HT-SELEX) (Mus musculus, UniProt Q8BX22 870-940, R900W).
T2 sequence: T1 sequence with R31W
Briefly: HT-SELEX; high values mean tight binding. The conditions noted are these: protein: recombinant; vector His6-GST; dsDNA, one strand shown. In short, it runs like this:
as §1
ATTGAA: the binding signal was determined as 2.06 ± 0.169 fold-change vs cycle 0.

For the sequence ACACTA, the binding signal came out at 1.3934 ± 0.0013 fold-change vs cycle 0.

Take GAAGCC: the binding signal came out at 0.3714 ± 0.00344 fold-change vs cycle 0.

Regarding CTGGAA, the binding signal came to 0.891 ± 0.0485 fold-change vs cycle 0.

Consider CTTTCA, for which the binding signal worked out at 1.47 ± 0.103 fold-change vs cycle 0.

With ACCCCT, the binding signal was determined as 0.619 ± 0.0154 fold-change vs cycle 0.

Consider ATTAAC, for which the binding signal was determined as 2.1 ± 0.104 fold-change vs cycle 0.

On to TAGTCA, for which the binding signal stood at 1.4 ± 0.0422 fold-change vs cycle 0.

Consider GGTTAA, for which the binding signal amounted to 1.4 ± 0.0959 fold-change vs cycle 0.

In the case of TGGCAA, the binding signal is 0.535 ± 0.0186 fold-change vs cycle 0.

ACTGGA: the binding signal is 0.993 ± 0.0196 fold-change vs cycle 0.

Regarding ATTGTA, the binding signal turned out to be 2.03 ± 0.111 fold-change vs cycle 0.

In the case of AAGAAA, the binding signal worked out at 2.08 ± 0.193 fold-change vs cycle 0.

Regarding AGTTGC, the binding signal worked out at 0.664 ± 0.014 fold-change vs cycle 0.

AACGTT: the binding signal amounted to 1.33 ± 0.0216 fold-change vs cycle 0.

For the sequence CACTAG, the binding signal came to 0.968 ± 0.0358 fold-change vs cycle 0.

With AGGATA, the binding signal came out at 1.69 ± 0.0876 fold-change vs cycle 0.

Consider TGCGAA, for which the binding signal came to 0.488 ± 0.0122 fold-change vs cycle 0.

For CTCACA, the binding signal came to 0.895 ± 0.0341 fold-change vs cycle 0.

Consider GATCCC, for which the binding signal was found to be 0.62 ± 0.0104 fold-change vs cycle 0.

For a further experiment, the target named is T3, SALL4 ZFC4 G921D (HT-SELEX) (Mus musculus, UniProt Q8BX22 870-940, G921D).
T3 sequence: T1 sequence with G52D
Briefly: HT-SELEX; high values mean tight binding. Particulars: protein: recombinant; vector His6-GST; dsDNA, one strand shown. In short, it runs like this:
as §1
In the case of ATTGAA, the binding signal is 1.86 ± 0.169 fold-change vs cycle 0.

Consider ACACTA, for which the binding signal stood at 1.36 ± 0.0513 fold-change vs cycle 0.

On to GAGAGA, for which the binding signal worked out at 1.06 ± 0.0177 fold-change vs cycle 0.

Consider GAAGCC, for which the binding signal was determined as 0.514 ± 0.0635 fold-change vs cycle 0.

For the sequence CATCTC, the binding signal came to 1.01 ± 0.0361 fold-change vs cycle 0.

For the sequence ACTCCA, the binding signal worked out at 1.03 ± 0.0296 fold-change vs cycle 0.

On to CAGATA, for which the binding signal amounted to 1.29 ± 0.0843 fold-change vs cycle 0.

For the sequence CTGGAA, the binding signal is 0.926 ± 0.0429 fold-change vs cycle 0.

For CTTTCA, the binding signal was found to be 1.35 ± 0.102 fold-change vs cycle 0.

For the sequence ACCCCT, the binding signal is 0.676 ± 0.0257 fold-change vs cycle 0.

In the case of ACAAAC, the binding signal is 1.23 ± 0.0372 fold-change vs cycle 0.

Turning to ATTAAC, the binding signal was found to be 1.83 ± 0.178 fold-change vs cycle 0.

Regarding ACGAAA, the binding signal amounted to 1.11 ± 0.0388 fold-change vs cycle 0.

Take TAAGAA: the binding signal was determined as 1.87 ± 0.231 fold-change vs cycle 0.

As for TAGTCA, the binding signal turned out to be 1.34 ± 0.0704 fold-change vs cycle 0.

With GGTTAA, the binding signal is 1.3 ± 0.0896 fold-change vs cycle 0.

TGGCAA: the binding signal stood at 0.673 ± 0.0414 fold-change vs cycle 0.

As to AAAACT, the binding signal was found to be 1.57 ± 0.146 fold-change vs cycle 0.

As to AAACCT, the binding signal worked out at 1.34 ± 0.0704 fold-change vs cycle 0.

On to ACTGGA, for which the binding signal was determined as 1.01 ± 0.0605 fold-change vs cycle 0.

On to ATTGTA, for which the binding signal stood at 1.79 ± 0.162 fold-change vs cycle 0.

AAGAAA: the binding signal is 1.78 ± 0.233 fold-change vs cycle 0.

For ATAGCA, the binding signal came to 1.23 ± 0.0807 fold-change vs cycle 0.

Consider AGTTGC, for which the binding signal stood at 0.77 ± 0.0363 fold-change vs cycle 0.

Consider ATGCAA, for which the binding signal worked out at 1.18 ± 0.0528 fold-change vs cycle 0.

Take AAATGG: the binding signal is 1.16 ± 0.0413 fold-change vs cycle 0.

Consider AACGTT, for which the binding signal stood at 1.24 ± 0.0303 fold-change vs cycle 0.

For AATACG, the binding signal came to 1.1 ± 0.0362 fold-change vs cycle 0.

For the sequence AGGATG, the binding signal stood at 1.04 ± 0.0274 fold-change vs cycle 0.

As to CACTAG, the binding signal is 0.987 ± 0.027 fold-change vs cycle 0.

Consider AGGATA, for which the binding signal turned out to be 1.5 ± 0.15 fold-change vs cycle 0.

With GCTTTA, the binding signal was found to be 1.11 ± 0.0337 fold-change vs cycle 0.

Turning to GGAAGA, the binding signal worked out at 1.12 ± 0.0151 fold-change vs cycle 0.

In the case of TGCGAA, the binding signal was determined as 0.618 ± 0.0628 fold-change vs cycle 0.

For the sequence CTCACA, the binding signal turned out to be 0.9459 ± 0.00888 fold-change vs cycle 0.

Take CAAATG: the binding signal worked out at 1.17 ± 0.0276 fold-change vs cycle 0.

Consider GATCCC, for which the binding signal was 0.711 ± 0.017 fold-change vs cycle 0.

In the case of ACCAAT, the binding signal stood at 1.33 ± 0.0543 fold-change vs cycle 0.

In the case of ACTGAG, the binding signal was 1.01 ± 0.0137 fold-change vs cycle 0.

GCATAA: the binding signal stood at 1.105 ± 0.0098 fold-change vs cycle 0.
